According to the supplement of paper PMC3334620:
Whole data set: some 33,000 sequences, median “E-score (-0.5 to 0.5)” near -0.012, cut for the highest 2% near 0.29. The entries come from a sample that favours the highest values as a whole.

These sequences were tested against T1, Ybr033w (UniProt P38073) (assay: PBM E-score (8-mer binding enrichment) (E-score (-0.5 to 0.5)); higher = stronger / more preferred TF binding). Conditions: protein concentration: 200 nM; construct: GST-full length.
T1 sequence: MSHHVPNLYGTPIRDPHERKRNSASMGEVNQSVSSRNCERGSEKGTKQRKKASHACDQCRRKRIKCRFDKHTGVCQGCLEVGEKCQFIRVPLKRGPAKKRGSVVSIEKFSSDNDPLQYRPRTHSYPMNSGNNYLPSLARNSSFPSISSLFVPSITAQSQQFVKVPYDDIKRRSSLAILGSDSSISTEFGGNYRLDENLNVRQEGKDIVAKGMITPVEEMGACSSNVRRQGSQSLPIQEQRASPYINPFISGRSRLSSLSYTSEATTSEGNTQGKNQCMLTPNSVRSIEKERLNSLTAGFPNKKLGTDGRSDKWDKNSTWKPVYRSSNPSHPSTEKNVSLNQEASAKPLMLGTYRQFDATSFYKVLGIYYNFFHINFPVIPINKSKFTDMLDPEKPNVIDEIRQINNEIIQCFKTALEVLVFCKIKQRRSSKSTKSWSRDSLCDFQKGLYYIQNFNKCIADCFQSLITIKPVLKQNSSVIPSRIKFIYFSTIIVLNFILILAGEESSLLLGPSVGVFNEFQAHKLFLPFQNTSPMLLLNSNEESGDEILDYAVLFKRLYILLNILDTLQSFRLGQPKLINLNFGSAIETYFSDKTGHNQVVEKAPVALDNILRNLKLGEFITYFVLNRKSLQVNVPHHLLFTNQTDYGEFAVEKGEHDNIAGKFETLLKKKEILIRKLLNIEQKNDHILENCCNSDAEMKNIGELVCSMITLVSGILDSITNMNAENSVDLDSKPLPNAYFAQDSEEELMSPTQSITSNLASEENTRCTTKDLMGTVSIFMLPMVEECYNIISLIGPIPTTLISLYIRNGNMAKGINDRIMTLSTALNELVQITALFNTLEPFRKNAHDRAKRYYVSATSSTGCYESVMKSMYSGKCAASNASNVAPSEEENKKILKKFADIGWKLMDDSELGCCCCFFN
Method in brief: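 Masliner-normalised scans of fluorescent anti-GST signal were the basis for scoring. That signal came from GST-tagged yeast transcription factors applied at about 100-200 nM to double-stranded universal all-10-mer Agilent arrays on fresh or once-stripped slides. Each ungapped eight-base word, pooled with its reverse complement, received an E-score from the Universal PBM Analysis Suite.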

Sequence | PBM E-score
ACAATCTC | 0.0789
CCGGATAG | 0.0368
ATTCTGAA | 0.187
TATTTGAA | 0.255
CTCAATGC | -0.0435
GGATAAGA | -0.0485
CATCTTCC | 0.0897
AAGCCACA | -0.0702
ATGACAAT | 0.293
AGTCACCG | -0.104
ATATTAAT | 0.314
ATACGTGC | -0.058
AGAACAAT | 0.209
GCATAGCA | 0.0192
GATTGTAC | 0.0766
CATGTTCC | 0.0191
GCCCTCTA | -0.176
CGGAATTC | 0.0496
AATTAAGA | 0.171
ACAAATAA | 0.265
AAAATTTG | 0.263
CAGGGTAC | -0.158
AAAAGCCC | -0.113
CGCGAGCA | -0.12
CGACAAAC | 0.0224

Sequence | PBM E-score
TGAAAAAA | 0.246
AAATATCC | 0.273
ATCACAAG | 0.107
CGAGAGCA | -0.0204
TAATTTAA | 0.343
CAAATCCG | 0.0419
GTTTTCCA | 0.215
TAGGCTGA | -0.0515
GGCCACCC | -0.214
CCTATTAA | 0.139
ACAAATTG | 0.0817
ACTGAACC | 0.00627
ATAAACAG | 0.0706
AATGCATA | 0.126
AGTACAAG | 0.0813
AAAAACAT | 0.21
AGGAAATA | 0.298
AATACAAG | 0.252
GCGCACAA | -0.0152
GATAAATC | 0.304
CGAATATA | 0.156
CCTAAATC | 0.0625
GAGACGCC | -0.0848
CACTTTTC | 0.255
ACAGGTGA | 0.0969

Sequence | PBM E-score
TGGAAAAA | 0.458
GGAAAATA | 0.414
GGACCAGA | -0.0563
AATATTCA | 0.226
GTGGTCGA | -0.198
CTTAAACA | 0.104
ATGTTCCG | 0.458
AGCACTCC | -0.0492
ATTATAAT | 0.205
ATTTCCCC | -0.0347
ATCAATAG | 0.178
GGGAACAA | 0.381
CCCAGTAC | -0.0948
AATTGTTA | 0.314
ATTCGCCG | 0.0215
AGAAGACG | 0.123
ACTTATAT | 0.328
AAGTTTAG | 0.128
ACCCTTCA | -0.0354
TGTGGAAA | 0.291
AACTCAAT | 0.0866
CGTCCTCC | -0.314
CTGTGAGC | -0.0445
ATGGAAAA | 0.32
GTCCAGAA | -0.051

Sequence | PBM E-score
CGCAAATC | -0.0144
ATGAACAC | 0.0659
GGCTCCAC | -0.267
TAGACAAA | 0.0827
CCGGAAAG | -0.0245
AGGATTAA | 0.361
GTATGATA | 0.234
GTAAAGTA | 0.174
TCACTACA | 0.243
CCGGATCC | -0.129
GCCAGTAC | -0.0841
ATCCGGAG | 0.143
AATCTTCG | 0.0477
AGGATGCC | -0.102
AGAAACCC | 0.0994
ATGTTCCA | 0.332
CAAGCGTA | 0.093
ATTACAAG | 0.18
GCAATATA | 0.123
CCACCTCA | -0.134
ATTGTCTA | 0.144
GCTTATGA | -0.0277
ATTTACAC | 0.00495
AGGATAAC | -0.109
AAACATCC | 0.192

Sequence | PBM E-score
CAATTGCC | 0.0461
ATCCACAC | -0.00864
AAATTCTA | 0.217
ACACTCAC | 0.0907
AATACTTC | 0.21
CAGGAACA | 0.401
ATTCAGTA | 0.13
TATAAACA | 0.247
CTTTAGTA | 0.0159
AATATTGT | 0.298
AAGTTTAT | 0.333
CCCCACAA | -0.229
GTTAAGGA | 0.121
GTCGTTTA | 0.0819
AATCTATA | 0.297
GCAAATTA | 0.106
CTATGCGA | -0.0724
AAGCGCAT | -0.0621
CCGGATGC | -0.178
GCGGAAAC | -0.191
GCATCGAC | -0.0951
ATAATGAG | 0.0777
AATTAATG | 0.273
ACGTCAGG | -0.168
GATCTTCA | 0.0894

Sequence | PBM E-score
CTAATTTA | 0.257
CAGATCGC | -0.164
ATTAAACG | 0.27
AAAATCTA | 0.289
ATCGTTCC | -0.196
AAGAAGAT | 0.205
ACCATCTC | -0.0025
ATAGTAAA | 0.277
ATTTGTTC | 0.44
CCTAGCCG | -0.157
AATAAATT | 0.314
ACATCGCT | -0.101
AACCTCGG | 0.0447
AACCAGCC | -0.0273
CTGTCTCC | 0.00722
CAAGGTCG | -0.0398
GGAACAAA | 0.45
AATAGGGG | -0.0543
AATTGTAC | 0.337
TATATATA | 0.28
GTATTTAA | 0.267
AAATATTC | 0.37
CATATTGA | 0.0393
AGCTGAAT | 0.135
TCAAATAA | 0.202

Sequence | PBM E-score
GGTCCGAA | -0.0173
CCAGATCG | -0.0568
ACGAATAT | 0.295
ATCATTTA | 0.336
ATTAAAGA | 0.327
AAACTACG | 0.0517
ATAATCTG | 0.117
AAACTGCA | 0.146
CAAAGCTC | -0.212
GAAATTGA | 0.289
TAGTTAAA | 0.296
ATAACAAG | 0.191
ATAGATTA | 0.329
CCGGATAC | -0.0612
GCGCTCTA | -0.159
TATATTCA | 0.303
ACCGACAG | -0.135
GGATAACA | 0.0661
CGTAGTCA | -0.186
CGAATAAC | 0.07
GAATAAAC | 0.142
AGACTTTG | -0.0453
AAGAGGGG | -0.226
GGAATTCA | 0.288
CGGGTGCC | -0.151
